This is an account of results in PubChem BioAssay AID1159580 (chemical genetic matrix, 2015).

Each structure is given as a SMILES string. The whole screen tested about 5,500 compounds, of which about 2,000 (36%) were called active. Not shown: some 18% with an inconclusive outcome. This is one part of the list. Values without a mark were called inactive. No stated cut-off is given here; in the data, active means normalized growth mostly below about 0.91 (no sharp cut-off); inconclusive means no clear call, values can overlap the other calls; inactive means mostly above about 0.92.

A short description of this assay: chemical genetic growth profiling, strain panel (AID 1159580).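 Further: tested at 20 µM; growth read once vehicle control cultures reached saturation at 30 °C; 1 = growth at the plate median or of vehicle wells; lower values mean less growth of the strain.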 The note with it: growth OD.
The mark [1] stands for this setting: S. cerevisiae deletion strains, locus YAL040C, strain CLN3, hits give low values.
[2] abbreviates: S. cerevisiae deletion strains, locus YCL061C, strain MRC1 (second series), hits give low values.
Where [3] appears, read: S. cerevisiae deletion strains, locus YDR150W, strain NUM1, hits give low values.
Setting [4] is: S. cerevisiae deletion strains, locus YDR363W, strain ESC2, hits give low values.
Where [5] appears, read: S. cerevisiae deletion strains, locus YER002W, strain NOP16, hits give low values.
Where [6] appears, read: S. cerevisiae deletion strains, locus YGR078C, strain PAC10, hits give low values.
The mark [7] stands for this setting: S. cerevisiae deletion strains, locus YGR229C, strain SMI1, hits give low values.
[8] abbreviates: S. cerevisiae deletion strains, locus YNL153C, strain GIM3, hits give low values.
[9] abbreviates: S. cerevisiae deletion strains, locus YNL175C, strain NOP13, hits give low values.
Setting [10] is: S. cerevisiae deletion strains, locus YNL197C, strain WHI3, hits give low values.
Where [11] appears, read: S. cerevisiae deletion strains, locus YNL224C, strain SQS1, hits give low values.
Where [12] appears, read: S. cerevisiae deletion strains, locus YNL322C, strain KRE1, hits give low values.
The mark [13] stands for this setting: S. cerevisiae deletion strains, locus YOR083W, strain WHI5 (second series), hits give low values.
Setting [14] is: S. cerevisiae deletion strains, locus YPL055C, strain LGE1, hits give low values.
The mark [15] stands for this setting: S. cerevisiae deletion strains, locus YJR075W, strain HOC1, hits give low values.
Where [16] appears, read: S. cerevisiae deletion strains, locus YMR263W, strain SAP30, hits give low values.
Setting [17] is: S. cerevisiae deletion strains, locus YPL241C, strain CIN2, hits give low values.

Take `O=C(O)Cc1ccc(O)c(O)c1`: the normalized growth was 1.05 under setting [1]; 1 under setting [2]; 1.01 under setting [3]; 0.993 under setting [4]; 0.996 under setting [5]; 1.02 under setting [6]. Further, the normalized growth reads like this: under setting [7], 0.976; under setting [8], 1.02; under setting [9], 1.02; under setting [10], 1.02; under setting [11], 0.982; under setting [12], 1. Moreover, the normalized growth is, setting by setting: under setting [13], 0.996; under setting [14], 0.982.
Regarding `O=C(O)Cc1c[nH]c2ccc(O)cc12`, the normalized growth under setting [1] is 0.988; the normalized growth under setting [2] was 1; the normalized growth under setting [3] was 1.01; the normalized growth under setting [4] was 1; the normalized growth under setting [5] was 0.974; the normalized growth under setting [6] is 0.979. Besides, the normalized growth by setting is: under setting [7], 1.08; under setting [15], 1.01; under setting [16], 0.995; (S. cerevisiae deletion strains, locus YMR307W, strain GAS1, hits give low values) 1.01; under setting [8], 0.961; under setting [9], 0.982. Besides, the normalized growth under setting [10] was 0.975, the normalized growth under setting [11] was 1.01, the normalized growth under setting [13] is 1 and the normalized growth under setting [17] was 0.992.
Take `Cc1ccc(CC(=O)O)cc1`: the normalized growth reads like this: (S. cerevisiae deletion strains, locus YAL013W, strain DEP1, hits give low values) 0.973; (S. cerevisiae deletion strains, locus YBR229C, strain ROT2, hits give low values) 0.978; (S. cerevisiae deletion strains, locus YDL101C, strain DUN1, hits give low values) 0.938; under setting [3], 0.884; (S. cerevisiae deletion strains, locus YEL061C, strain CIN8, hits give low values) 1.02; under setting [6], 0.926 (active). Also, the normalized growth (S. cerevisiae deletion strains, locus YHR030C, strain SLT2, hits give low values) was 1.04; the normalized growth (S. cerevisiae deletion strains, locus YHR087W, strain rtc3, hits give low values) is 0.947; the normalized growth (S. cerevisiae deletion strains, locus YJR043C, strain POL32, hits give low values) is 0.959; the normalized growth under setting [15] was 0.885 (active); the normalized growth (S. cerevisiae deletion strains, locus YKL190W, strain CNB1, hits give low values) is 1.01; the normalized growth (S. cerevisiae deletion strains, locus YLR039C, strain RIC1, hits give low values) is 1.01. Besides, the normalized growth (S. cerevisiae deletion strains, locus YLR058C, strain SHM2 (second series), hits give low values) was 0.972; the normalized growth (S. cerevisiae deletion strains, locus YLR085C, strain ARP6, hits give low values) was 1.08; the normalized growth (S. cerevisiae deletion strains, locus YLR262C, strain YPT6, hits give low values) is 0.998; the normalized growth (S. cerevisiae deletion strains, locus YML094W, strain GIM5, hits give low values) is 1.03; the normalized growth (S. cerevisiae deletion strains, locus YMR219W, strain ESC1, hits give low values) is 0.985; the normalized growth under setting [16] is 0.938. Also, the normalized growth is, setting by setting: under setting [8], 0.964; (S. cerevisiae deletion strains, locus YNL298W, strain CLA4 (second series), hits give low values) 1.06; under setting [12], 0.981; (S. cerevisiae deletion strains, locus YNR030W, strain Alg12, hits give low values) 1.03; (S. cerevisiae deletion strains, locus YOL006C, strain TOP1, hits give low values) 1.06; under setting [14], 0.906. Besides, the normalized growth is 1.02 under setting [17]; 1.03 (S. cerevisiae deletion strains, locus YPR135W, strain CTF4, hits give low values); 1.02 (S. cerevisiae strains, strain wild type, hits give low values).
